Screening data from PubChem.
Tg IFNy HTS = T. gondii growth inhibition with IFN-gamma, primary screen, cell-based; Toxoplasma gondii growth in IFN-gamma-treated host cells; active compounds read low; activity change, negative = inhibition, % (concentration not given with the values); actives 3.8% (n = 69,000); in the data active = activity change below about -70%, passing the limit was not always enough;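 note: host cells are HeLa cells infected with Toxoplasma gondii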
A number is an active result; n = inactive. Many of the other results were omitted from the sample, so hits are more common in it than they were.

SMILES	Tg IFNy HTS
CCC1CN(Cc2ccc(OCC(N)=O)c(Cl)c2)CCN1C(C)C (centres undefined)	n
C[C@@H]1CN([C@H](C)CO)S(=O)(=O)c2ccc(C#CC3(O)CCCC3)cc2O[C@H]1CN(C)C(=O)Nc1cccc(F)c1	-89.8
COC(=O)c1ccc(NC(=O)c2ccccc2SC)cc1	n
O=C(c1ccco1)N1CCN(C(=O)c2cc3cccnc3n(Cc3ccc(F)cc3)c2=O)CC1	n
Cc1nc(CN2C[C@@H](c3ccccc3)[C@@]3(CCN(C)C3=O)C2)cs1	n
O=C(c1cc(-c2cccnc2)n[nH]1)N1CCN(C(=O)c2cc3ccccc3[nH]2)CC1	n
Cc1cc(N2CCN([C@@H]3CN[C@H](C(=O)N4CCSC4)C3)CC2)n(-c2ccccc2)n1	n
COc1ccccc1N1CCN(C(=O)c2csc(C(=O)NC3CC3)n2)CC1	n
CC(C)(C)C(=O)N1CCN(c2ccc(C(F)(F)F)cn2)CC1	n
CCCCOc1ccc(C(=O)N2CCN(S(=O)(=O)c3cc4c5c(c3)CCN5C(=O)CC4)CC2)cc1	n
Cc1oc(C2CCN(C(=O)Nc3cc(F)cc(F)c3)CC2)nc1C(=O)N1CCCC1	n
Cc1ccc(CN2CCC(CNC(=O)C(C)n3c4ccccc4c4cnn(C)c(=O)c43)C2)cc1 (centres undefined)	-104
Cc1ccc(C(=O)Nc2ccc(-c3nc(Cn4cccn4)c(C)o3)cc2)cc1	n
C#C[C@]1(O)CCC2C3CCC4=CC(=O)CC[C@@H]4C3CC[C@@]21C (some centres undefined)	-81.0
Cc1cnc(C(=O)NC2CCCN(C(=O)Cc3csc(C)n3)CC2)cn1 (centres undefined)	n
CC(C)Nc1ncc(-c2nccn2Cc2ccc(F)c(F)c2)cn1	n
CN(C)CC(=O)N1CCC2(CC1)COC(COc1cccnc1)C2 (centres undefined)	n
CC[C@H](CO)Nc1nc(NCc2ccc(-c3ccccn3)cc2)c2ncn(C(C)C)c2n1	-79
O=C(Cc1ccccc1)Nc1cccc(NC(=O)c2ccnnc2)c1	n
CC1CCN(c2ncnc3c2cnn3CC(=O)Nc2cccc(Cl)c2)CC1	-87
COc1ccc(-n2c(C)c([N+](=O)[O-])c3ccc(O)cc32)cc1	-77.3
CCN1CCOCC12CCN(C(=O)c1cnccn1)CC2	n
COCCN1CCN(c2ccc3ccc(C(=O)NCc4cccs4)cn23)CC1	n
COc1cccc(NC2=NCC(=O)N2Cc2ccccc2)c1	n
Oc1ccc(Cl)cc1C1=NC2(CCNCC2)NC(c2ccccc2O)C1 (centres undefined)	-102
SMILES	Tg IFNy HTS
Cc1ccc(Nc2nc(C(=O)Nc3cc(Cl)ccc3C)nc3ccccc23)cc1	n
CCN(C(=O)Cn1c(CC(C)C)nc2ccccc21)C1CCN(C)CC1	n
CN1CCn2c(-c3cccc(F)c3)cnc2C12CCN(C(=O)Cc1ccccn1)CC2	n
CCCC(=O)N1CCC(c2nnc(-c3ccc(C)nc3)o2)CC1	n
c1ccc(-n2ncnc2-c2csc(-c3ccncc3)n2)cc1	-92.8
Cc1nc(-c2ccccc2)c(NC(=O)c2ccccc2)s1	n
COc1cccc(N2CC3(CCN(c4ccc(C)nn4)C3)CC2=O)c1 (centres undefined)	n
CCN1CC2(CCN(c3ncccn3)CC2)COc2ccccc2S1(=O)=O	n
Cc1cc(Cl)ccc1NC(=O)Cn1ncc2c(N3CCCCCC3)ncnc21	n
CC(C)(C)c1csc(=S)n1CCc1ccc(Cl)cc1	-87.4
Nc1nnc(SCc2nc3ccccc3[nH]2)s1	n
COc1ccc(C)cc1NC(=O)Cn1ncc2c(N3CCN(c4ccccn4)CC3)ncnc21	n
CCCCCOc1ccc(C(=O)c2ccccc2)cc1	n
Cc1ccc2c(c1C)-n1cccc1C1(CCN(S(=O)(=O)c3ccccc3F)CC1)N2	n
O=c1c(-c2cc(O)c(O)c(O)c2)coc2cc(O)c(O)c(O)c12	n
Cc1n[nH]c(C)c1CCCNC(=O)c1cc(=O)[nH]c2ccccc12	n
COCCN1C(=O)CCC12CCCN(C(=O)c1ccc[nH]1)CC2 (centres undefined)	n
Cc1ccc(CN2CCN(c3cncc(C(=O)N4CCCC4)n3)CC2)cc1F	n
Cc1cc2nc(C(=O)N3CCCC4(CN(C)C(=O)O4)C3)cc(C)n2n1 (centres undefined)	n
CCC(CC)C(=O)Nc1cc(Cl)ccc1OC	n
O=c1ccc2cc3ccoc3cc2o1	n
CCN1C(=O)C(c2ccccc2)CC12CCN(Cc1nccs1)CC2 (centres undefined)	n
O=C(O)c1ccc(-c2c[nH]c3ncc(-c4ccccc4)cc23)cc1C1CCCC1	-84.8
CC(=O)N[C@H]1C[C@@H](CC(C)C)O[C@@H](CCc2ccccc2)C1	n
Cn1cc(-c2csc(NC(=O)c3cnc(-c4ccc(Cl)cc4)nc3)n2)cn1	n
SMILES	Tg IFNy HTS
COc1ccc(-c2cc(=O)c3c(O)cc(OC)c(OC)c3o2)c(OC)c1	n
COC[C@]12CCC[C@@H]1CN(S(=O)(=O)c1ccc(OC)c(F)c1)C2	n
S=C(NCc1ccccc1)NCc1cccc(CNC(=S)NCc2ccccc2)c1	n
COc1ccccc1C(=O)Nc1ccc(-c2nc(-c3ccccc3)co2)cc1	n
Cc1nn(C)c(C)c1CCNS(=O)(=O)Cc1ccc(Cl)c(Cl)c1	n
Clc1cncc(Cl)c1CN(Cc1cccnc1)Cc1ccc2c(c1)OCO2	n
COC(=O)c1c(NCc2ccc(C(F)(F)F)cc2)c2cc(F)ccc2[nH]c1=O	n
CC(C)CCCC1CN(C(=O)c2cccc(-n3cnnc3)n2)CCO1 (centres undefined)	n
O=C(c1ccc2nc(NC(=O)C34CC5CC(CC(C5)C3)C4)sc2c1)N1CCCCC1	-85
COc1ccc(-c2ccc3c(c2)[C@@H]2[C@@H](CCN2C(=O)Nc2ccccc2OC)[C@@H](CO)N3C)cc1	-72
CC1Cc2cc(CN(C)C(=O)Cn3c(=O)oc4ccc(Cl)cc43)ccc2O1 (centres undefined)	-92
CC(=O)c1ccc(C(=O)N2CCN3CCN(C)C(=O)C3C2)s1 (centres undefined)	n
COc1ccc2c(Oc3ccc(NC(=O)c4c(C)n(CC(C)(C)O)n(-c5ccccc5)c4=O)nc3)ccnc2c1	-73
CCN1CC2(CC1=O)CN(C(=O)NCc1ccc(OC)cc1)CCN(C(=O)C(C)C)C2 (centres undefined)	n
Cc1ccc(NC(=O)Cn2ncc3c(N4CCN(c5ccccc5)CC4)ncnc32)c(Cl)c1	n
Cc1cnc(N2CCCC3(CC(Oc4cccnc4)CO3)C2)nc1 (centres undefined)	n
COc1ccc(C(=O)NCCc2sc(-c3ccc(Cl)cc3)nc2C)cc1	-76
COc1ccc(NC(=O)c2cncc(C)c2)c(NC(=O)C(C)C)c1	n
COC[C@@H]1CN(C)C[C@]12CCN(C(=O)c1ccc3ccccc3c1)C2	n
COCC1(C(=O)N2CCCN(S(C)(=O)=O)CC2)CCC1	n
COc1coc(CN2CCCC(CCc3ccccc3C)C2)cc1=O (centres undefined)	n
COCC(=O)Nc1cccc(-c2cccc(OC)c2F)c1	n
O=C(c1ccn[nH]1)N1CCC2(CC(=O)N(c3ccc(F)cc3)C2)C1 (centres undefined)	-92
COc1cc(C)nc(OCCNC(=O)COc2ccc(Cl)cc2C)n1	n
Cc1ccc(NC(=O)C(=O)NCCc2csc(-c3ccc(C(F)(F)F)cc3)n2)cc1	n
COc1ccc2[nH]cc(CCNC(=O)c3ccc(N4CCCC4)c(S(=O)(=O)N4CCCC4)c3)c2c1	n
